The results in this text go back to PubChem BioAssay AID652154 (Broad Institute, 2013).

The structures appear in SMILES notation. Hit rate of the full screen: of about 360,000 compounds, about 4,200 (1.2%) were called active. For the sample, actives were picked, then their nearest neighbours and some compounds at random. A number with no mark means an inactive call.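 Rule for the calls: active = mean replicate inhibition at least 60% with every replicate also reaching 60%; inconclusive = only one of the two criteria is met; inactive = mean below 60% and not all replicates reaching 60%.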

The nature of the assay: inhibitors of PAX8-driven TPO luciferase reporter, primary screen, RMG-I cells, single concentration (AID 652154).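 Note: luciferase light reporting Pax8 driven TPO promoter activity; plate controls were median of neutral control wells for no effect and mitoxantrone controls for full effect.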 The following applies: SteadyGlo, 24 h, at 12.6 µM, stronger effect = higher value.
For the compound `O=C(NNC(=S)NC(=O)c1cn(-c2ccccc2)nc1-c1ccccc1)c1ccncc1`, the inhibition is -7.23%. Consider `C[C@@H]1CN([C@@H](C)CO)S(=O)(=O)c2ccc(C3=CCCCC3)cc2O[C@@H]1CN(C)Cc1cccc(C(=O)O)c1`, for which the inhibition was -22.5%. On to `C[C@H]1CCCCO[C@@H](CN(C)S(=O)(=O)c2cccs2)[C@@H](C)CN([C@@H](C)CO)C(=O)c2cc(NS(=O)(=O)c3ccc(Cl)cc3)ccc2O1`, for which the inhibition was 78.6% (active). Turning to `C[C@H]1CCCCO[C@H](CN(C)Cc2ccccc2)[C@@H](C)CN([C@@H](C)CO)C(=O)c2cc(NC(=O)NC3CCCCC3)ccc2O1`, the inhibition was 5.95%. With `C[C@H](CO)N1C[C@H](C)[C@@H](CN(C)C(=O)NC2CCCCC2)Oc2c(NC(=O)Nc3ccc(F)cc3)cccc2C1=O`, the inhibition is -8.27%. Regarding `COc1ccc2c3c(n(C)c2c1)[C@@H](CO)N(Cc1ccncc1)CC31CN(C(=O)C2CCC2)C1`, the inhibition is 7.29%.

Turning to `O=C(CC1CC1)N1CC(=O)N2[C@H](CO)[C@H](c3ccc(C#Cc4ccc(F)cc4)cc3)[C@@H]2C1`, the inhibition is 2.13%. Consider `C[C@H]1CN([C@@H](C)CO)S(=O)(=O)c2ccc(-c3cccc(C#N)c3)cc2O[C@H]1CN(C)C(=O)c1ccccc1`, for which the inhibition was 15.6%. As for `CCCC#Cc1ccc([C@H]2[C@@H](CO)N3CCCCN(S(=O)(=O)Cc4ccccc4)C[C@H]23)cc1`, the inhibition was 86.5% (active). Regarding `CC(C)CC1NC(=O)c2cc(Cl)ccc2-n2c1nc1ccccc1c2=O` (stereo unspecified), the inhibition was 6.69%. Take `Cc1ccc(S(=O)(=O)Nc2ccc3c(c2)C(=O)N([C@@H](C)CO)C[C@@H](C)[C@H](CN(C)Cc2ccc(C(F)(F)F)cc2)O3)cc1`: the inhibition was 10.1%. As for `CSc1nc(-c2ccccc2)nc(C(Cl)Cl)n1`, the figure is 99.3% (active); as for `O=S(=O)(NC1CCCCC1N1CCN(c2ccccc2F)CC1)c1ccccc1` (stereo unspecified), 101% (active); as for `COc1ccc(CN(C)C[C@H]2OCCCC[C@@H](C)Oc3ccc(NC(=O)Nc4cccc5ccccc45)cc3C(=O)N([C@H](C)CO)C[C@@H]2C)cc1`, 14.2%. `C[C@H]1CN([C@@H](C)CO)S(=O)(=O)c2ccc(C#Cc3ccccc3F)cc2O[C@@H]1CN(C)C(=O)c1ccc2c(c1)OCO2`: the inhibition was 72.5% (active). On to `COc1ccccc1-c1ccc2c(c1)O[C@H](CN(C)C(=O)c1cccnc1)[C@H](C)CN([C@@H](C)CO)S2(=O)=O`, for which the inhibition was -1.96%.

Regarding `C[C@@H]1CN([C@H](C)CO)C(=O)Cc2cc(NC(=O)Nc3ccc4c(c3)OCO4)ccc2O[C@H]1CN(C)Cc1ccc(C(F)(F)F)cc1`, the inhibition is 13.6%. For the compound `C[C@H]1CCCCO[C@@H](CN(C)Cc2ccc3c(c2)OCO3)[C@@H](C)CN([C@@H](C)CO)C(=O)c2cc(NC(=O)c3ccccc3)ccc2O1`, the inhibition is 10.2%. As for `O=C(c1ccc(F)cc1)N1CC(=O)N2[C@H](C1)[C@@H](c1ccc(C#CC3CC3)cc1)[C@@H]2CO`, the inhibition was 27.2%. For the compound `CN(Cc1ccc(F)cc1)C(=O)CN1C(=O)c2ccccc2S1(=O)=O`, the inhibition was -2.85%. For the compound `C[C@@H]1CN([C@H](C)CO)C(=O)c2cc(NS(=O)(=O)c3cccs3)ccc2O[C@@H](C)CCCCO[C@@H]1CN(C)S(=O)(=O)c1ccc(Cl)cc1`, the inhibition is 32.3%.

For `OC[C@H]1[C@@H](c2ccc(-c3ccccc3F)cc2)[C@@H]2CN(Cc3ccncc3)CCCCN12`, the inhibition is 17.2%. With `O=c1oc2ccccc2cc1-c1cn(-c2ccccc2)c(=S)[nH]1`, the inhibition is 62.6% (active). Regarding `COc1ccccc1NC(=O)N[C@H]1C=C[C@@H](CC(=O)N[C@@H](C)c2ccccc2)O[C@@H]1CO`, the inhibition was 4.41%.

Consider `COc1cccc(-c2ccc3c(c2)[C@@H]2[C@@H](CCN2S(=O)(=O)C2=NC(C)C=N2)[C@@H](CO)N3C)c1` (stereo partly specified), for which the inhibition is 19.4%.

On to `COC(=O)C[C@@H]1CC[C@H]2[C@H](COc3ccc(NC(=O)c4ccccc4F)cc3C(=O)N2C)O1`, for which the inhibition is 9.97%. As for `COc1ccc(NC(=O)Nc2ccc3c(c2)C(=O)N([C@@H](C)CO)C[C@H](C)[C@H](CN(C)Cc2ccc(C(F)(F)F)cc2)OCCCC[C@H](C)O3)cc1`, the figure is 71.6% (active); as for `CCNC(=O)Nc1ccc2c(c1)C(=O)N(C)[C@H]1CC[C@@H](CC(=O)N[C@H](C)c3ccccc3)O[C@@H]1CO2`, -19%. For `COc1ccc(S(=O)(=O)Nc2ccc3c(c2)C(=O)N([C@@H](C)CO)C[C@H](C)[C@@H](CN(C)S(=O)(=O)c2ccc(C)cc2)OCCCC[C@@H](C)O3)cc1` the value was 31.9%. As for `CCCCc1c(-c2ccc(Cl)cc2)ncn1CCc1ccccc1OC`, the figure is 33.1%; as for `O=C(C[C@@H]1C=C[C@H](NC(=O)Nc2ccccc2F)[C@@H](CO)O1)NCc1ccccc1`, 1.09%. For the compound `O=C(C1CCC1)N1CCCCN2[C@H](CO)[C@H](c3ccc(-c4cccc(F)c4)cc3)[C@@H]2C1`, the inhibition was -30.2%. Turning to `Cc1cc(C)n2nc(CNS(=O)(=O)c3c(F)c(F)c(F)c(F)c3F)nc2n1`, the inhibition was 85.5% (active). On to `O=C(C[C@@H]1CC[C@@H](NC(=O)CC2CC2)[C@H](CO)O1)NCc1ccc(-c2ccccc2)cc1`, for which the inhibition was 2.89%.

As to `COCC(=O)Nc1ccc2c(c1)C(=O)N(C)C[C@@H](OC)[C@@H](C)CN(C(=O)Cc1ccccn1)[C@@H](C)CO2`, the inhibition was -15.1%. Regarding `O=C(OCC(=O)N1CCN(C(=O)c2ccco2)CC1)c1c(Cl)cccc1Cl`, the inhibition was -6.1%. Turning to `C[C@H]1CN([C@@H](C)CO)C(=O)Cc2cc(NS(=O)(=O)c3cccs3)ccc2O[C@@H]1CN(C)Cc1ccc(Oc2ccccc2)cc1`, the inhibition is -11%. As to `C[C@H](CO)N1C[C@H](C)[C@H](CN(C)CC2CC2)Oc2cc(-c3ccc(F)cc3)ccc2S1(=O)=O`, the inhibition is -2.31%. Consider `C[C@H]1CN([C@@H](C)CO)S(=O)(=O)c2ccc(C#CC3CCCC3)cc2O[C@H]1CN(C)C(=O)Cc1ccncc1`, for which the inhibition was 32.9%. Turning to `CN1c2ccc(-c3cccc(F)c3)cc2[C@@H]2[C@@H](CCN2C(=O)Nc2ccccc2F)[C@@H]1CO`, the inhibition was 39.3%. As to `CCCCCCCCn1c2c(c(=N)c3c1CCC3)CCCC2`, the inhibition was 96.6% (active).
